Where “and” joins values, the source holds several entries; their conditions need not be identical. Equal values may be shown once. Some structures have more than one record in an assay (separate samples or runs), and their calls can disagree. Calls of active or inactive are those of the source. How the source made its calls: active means hit-call score of the fitted dose curve at least 0.9, where 1 is the maximum; inactive means score below 0.9.
Legend:
Details in all cases: mRNA level, 48 h; actives raise or lower the signal
[1] = read-out: Cytochrome P450 (CYP2B6), CYP2B6 (gene 1555); test: LTEA_HepaRG_CYP2B6: Life Technologies and Expression Analysis (LTEA) Assay for Cytochrome P450 (CYP2B6) using HepaRG (AID 2283481)
Summary of the method: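 Differentiated HepaRG cells, serum-free induction medium, exposed 48 h in duplicate to 8-point half-log concentrations from 100 uM in 0.5% DMSO. CYP2B6 mRNA by qRT-PCR, normalized to ACTB, GAPDH, POLR2A; bidirectional fit versus DMSO.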

[2] = read-out: Cytochrome P450 2C19 (Homo sapiens) (UniProt P33261); test: LTEA_HepaRG_CYP2C19: Life Technologies and Expression Analysis (LTEA) Assay for CYP2C19 using HepaRG (AID 2283482)
Summary of the method: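 Differentiated human HepaRG cells were exposed for 48 h in serum-free induction medium to 8 concentrations (top 100 uM, half-log steps, 0.5% DMSO). CYP2C19 mRNA was measured by qRT-PCR, normalized to ACTB/GAPDH/POLR2A, and fitted bidirectionally against DMSO.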

[3] = read-out: CYP2C8 (gene 1558); test: LTEA_HepaRG_CYP2C8: Life Technologies and Expression Analysis (LTEA) Assay for CYP2C8 using HepaRG (AID 2283483)
Summary of the method: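 Differentiated human HepaRG cells were exposed for 48 h in serum-free induction medium to eight half-log concentrations up to 100 uM in 0.5% DMSO, in duplicate. CYP2C8 mRNA was measured by TaqMan qRT-PCR, normalized to ACTB, GAPDH and POLR2A, and fitted bidirectionally against DMSO.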

[4] = read-out: CYP2C9 (gene 1559); test: LTEA_HepaRG_CYP2C9: Life Technologies and Expression Analysis (LTEA) Assay for CYP2C9 using HepaRG (AID 2283484)
Summary of the method: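 Differentiated human HepaRG cells were exposed 48 h in serum-free induction medium to eight half-log concentrations up to 100 uM in 0.5% DMSO. CYP2C9 mRNA was measured by qRT-PCR, normalized to ACTB, GAPDH and POLR2A, and fitted bidirectionally against DMSO.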

[5] = read-out: CYP4A11 (gene 1579); test: LTEA_HepaRG_CYP4A11: Life Technologies and Expression Analysis (LTEA) Assay for CYP4A11 using HepaRG (AID 2283486)
Summary of the method: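 Differentiated HepaRG cells, serum-free induction medium, exposed 48 h in duplicate to 8-point half-log series from 100 uM in 0.5% DMSO. CYP4A11 mRNA measured by qRT-PCR, normalized to ACTB, GAPDH, POLR2A; bidirectional fit versus DMSO.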

[6] = read-out: DNA damage-inducible transcript 3 (DDIT3), DDIT3 (gene 1649); test: LTEA_HepaRG_DDIT3: Life Technologies and Expression Analysis (LTEA) Assay for DNA damage-inducible transcript 3 (DDIT3) using HepaRG (AID 2283488)
Summary of the method: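 HepaRG plated 48 h, switched to serum-free induction medium, dosed 48 h (100 uM top, half-log, 8 pts, 0.5% DMSO, n=2); RNA isolated; DDIT3 by qRT-PCR; bidirectional curve fit vs DMSO.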

[7] = read-out: Pro-epidermal growth factor (Homo sapiens) (UniProt P01133); test: LTEA_HepaRG_EGF: Life Technologies and Expression Analysis (LTEA) Assay for Epidermal growth factor (EGF) using HepaRG (AID 2283489)
Summary of the method: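 Differentiated human HepaRG cells, plated 48 h then switched to serum-free induction medium, were exposed for 48 h to test chemicals (8-point half-log series, top 100 uM, 0.5% DMSO). EGF mRNA was quantified by qRT-PCR, normalized to ACTB, GAPDH, POLR2A.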

[8] = read-out: Early growth response protein 1 (EGR1) transcription factor, EGR1 (gene 1958); test: LTEA_HepaRG_EGR1: Life Technologies and Expression Analysis (LTEA) Assay for Early growth response protein 1 (EGR1) transcription factor using HepaRG (AID 2283490)
Summary of the method: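 Differentiated human HepaRG cells in serum-free induction medium were exposed in duplicate for 48 h to eight concentrations (top 100 uM, half-log steps) in 0.5% DMSO. EGR1 mRNA was quantified by qRT-PCR, normalized to ACTB, GAPDH and POLR2A, and fitted bidirectionally versus DMSO.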

[9] = read-out: CYP3A5 (gene 1577); test: LTEA_HepaRG_CYP3A5: Life Technologies and Expression Analysis (LTEA) Assay for CYP3A5 using HepaRG (AID 2283493)
Summary of the method: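 HepaRG plated 48 h, switched to serum-free induction medium, chemicals added 48 h (max 100 uM, half-log, 0.5% DMSO). RNA isolated; CYP3A5 by TaqMan qRT-PCR. Gain/loss vs DMSO.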

[10] = read-out: Cytochrome P450 4A22 (Homo sapiens) (UniProt Q5TCH4); test: LTEA_HepaRG_CYP4A22: Life Technologies and Expression Analysis (LTEA) Assay for Cytochrome P450 4A22 (CYP4A22) using HepaRG (AID 2283495)
Summary of the method: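 qRT-PCR of CYP4A22 mRNA (Fluidigm TaqMan, normalized to three housekeeping genes) after 48 h chemical exposure of HepaRG cells; 8-point half-log series, top 100 uM, 0.5% DMSO vehicle. Bidirectional curve fitting vs DMSO baseline.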

Measured: AC50

Cytochrome P450 2C19 (Homo sapiens), sequence (P33261 whole entry, looked up): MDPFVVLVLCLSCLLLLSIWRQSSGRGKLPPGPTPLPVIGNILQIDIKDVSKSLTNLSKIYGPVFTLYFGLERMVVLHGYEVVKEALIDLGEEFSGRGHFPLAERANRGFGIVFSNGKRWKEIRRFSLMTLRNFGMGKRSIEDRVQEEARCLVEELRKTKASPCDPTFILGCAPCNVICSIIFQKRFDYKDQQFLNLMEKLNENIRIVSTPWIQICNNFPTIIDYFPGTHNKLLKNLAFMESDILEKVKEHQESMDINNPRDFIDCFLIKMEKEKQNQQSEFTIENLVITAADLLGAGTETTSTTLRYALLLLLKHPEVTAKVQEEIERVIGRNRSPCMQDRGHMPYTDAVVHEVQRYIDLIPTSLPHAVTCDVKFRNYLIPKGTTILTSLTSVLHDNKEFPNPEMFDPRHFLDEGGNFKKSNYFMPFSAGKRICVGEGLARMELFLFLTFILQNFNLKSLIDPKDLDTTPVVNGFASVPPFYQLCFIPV

CN(C)N=O
inactive: [1] | [2] | [3] | [4] | [5] | [6] | [7] | [8] | [9] | [10]

Oc1cccc2cccnc12
inactive: [1] | [2] | [3] | [5] | [6] | [7] | [8] | [9] | [10]

Cc1ccccc1N
inactive: [1] | [2] | [3] | [4] | [5] | [6] | [7] | [8] | [9] | [10]

C[C@@H]1C[C@@H]([C@H](O)CC2CC(=O)NC(=O)C2)C(=O)[C@@H](C)C1
active: [7] 2.36 µM | [8] 91.8 µM
inactive: [6]

CCOP(=S)(OCC)Oc1nc(Cl)c(Cl)cc1Cl
inactive: [3] | [4] | [5] | [6] | [7] | [8] | [9] | [10]
active: [1] 11.4 µM | [2] 23.8 µM

CC(C)(C)CC(C)(C)c1ccc(O)cc1
inactive: [2] | [3] | [4] | [6] | [7] | [8] | [9]
active: [1] 3.33 µM | [5] 72.3 µM | [10] 50 µM

O=c1[nH]c(=O)[nH]c(=O)[nH]1
inactive: [1] | [2] | [3] | [4] | [5] | [6] | [7] | [8] | [9] | [10]

C[C@]12CCC(=O)C[C@@H]1CC[C@@H]1[C@@H]2CC[C@]2(C)[C@@H](O)CC[C@@H]12
active: [2] 23.6 µM | [5] 23.9 µM | [10] 28.8 µM
inactive: [1] | [3] | [4] | [6] | [7] | [8] | [9]

O=C1C2(Cl)C3(Cl)C4(Cl)C(Cl)(Cl)C5(Cl)C3(Cl)C1(Cl)C5(Cl)C24Cl (stereo not drawn)
inactive: [7]
active: [1] 93.5 µM | [2] 26.4 µM | [3] 25.2 µM | [4] 94.1 µM | [5] 22.8 µM | [6] 89.4 µM | [8] 95.5 µM | [9] 92.4 µM | [10] 24.1 µM

CCC(=O)C(CC(C)N(C)C)(c1ccccc1)c1ccccc1 (stereo not drawn)
active: [1] 2.41 µM | [2] 10.1 µM | [6] 36.2 µM
inactive: [3] | [4] | [5] | [7] | [8] | [9] | [10]

CC(C)(OO)c1ccccc1
inactive: [2] | [3] | [4] | [5] | [6] | [7] | [8] | [9] | [10]
active: [1] 22.9 µM

COc1cc(-c2ccc(N)c(OC)c2)ccc1N
inactive: [2] | [3] | [4] | [6] | [7] | [8] | [9]
active: [1] 3.49 µM and 4.26 µM | [4] 77.4 µM | [5] 62.6 µM and 50 µM | [6] 80.3 µM | [7] 13.3 µM | [10] 38.3 µM and 50 µM

CCOP(=S)(OCC)SCSP(=S)(OCC)OCC
active: [1] 13 µM | [2] 26.1 µM | [3] 0.121 µM | [9] 0.236 µM | [10] 0.0742 µM
inactive: [4] | [5] | [6] | [7] | [8]

CCCCCCCCc1ccc(O)cc1
inactive: [1] | [2] | [3] | [4] | [6] | [8] | [9]
active: [5] 65.8 µM

Cn1sc(Cl)cc1=O
inactive: [1] | [2] | [3] | [4] | [5] | [6] | [7] | [8] | [9] | [10]

O=C(O)C(Cl)(Cl)Cl
inactive: [1] | [2] | [3] | [4] | [5] | [6] | [7] | [8] | [9] | [10]

CC(=O)[O][Hg][c]1ccccc1
active: [1] 6.12 µM | [2] 5 µM | [3] 5 µM | [4] 0.862 µM | [8] 26.9 µM | [9] 11 µM
inactive: [5] | [6]

O=C(O)C(F)(F)C(F)(F)C(F)(F)C(F)(F)C(F)(F)C(F)(F)C(F)(F)C(F)(F)C(F)(F)C(F)(F)F
inactive: [2] | [3] | [6] | [7] | [8] | [10]
active: [1] 47.8 µM | [4] 47.8 µM | [5] 21.5 µM | [9] 21.4 µM

CC(C)(c1ccccc1)c1ccc(O)c(C(C)(C)c2ccccc2)c1
active: [1] 11.9 µM | [2] 83.2 µM | [3] 85 µM | [4] 85.4 µM | [5] 73.4 µM | [7] 29.4 µM | [8] 72.1 µM | [10] 70.4 µM
inactive: [6] | [9]

C=C(C)C(=O)[O][Sn]([CH2]CCC)([CH2]CCC)[CH2]CCC
active: [1] 2.33 µM | [2] 2.64 µM | [3] 2.38 µM | [5] 1.49 µM | [6] 92.4 µM | [9] 4.68 µM
inactive: [4] | [8]

C=CC(=O)OCCCCCC(C)C
inactive: [1] | [2] | [3] | [4] | [5] | [6] | [7] | [8] | [9] | [10]

CC(C)(C)c1cc(O)ccc1O
inactive: [1] | [2] | [3] | [4] | [5] | [6] | [7] | [8] | [9] | [10]

CC12CC1(C)C(=O)N(c1cc(Cl)cc(Cl)c1)C2=O (stereo not drawn)
active: [1] 4.53 µM | [2] 8.3 µM | [5] 9.13 µM
inactive: [3] | [4] | [6] | [7] | [8] | [9]

O=C(O)C(F)(F)C(F)(F)C(F)(F)C(F)(F)C(F)(F)C(F)(F)F
active: [1] 24.9 µM | [2] 0.576 µM | [5] 18.6 µM | [10] 21.4 µM
inactive: [3] | [4] | [6] | [7] | [8] | [9]

NC(=O)O
inactive: [1] | [2] | [3] | [4] | [5] | [6] | [7] | [8] | [9] | [10]

O=C(Nc1ccc2[nH]ccc2c1)c1cc2cc(F)ccc2n1Cc1cccc(F)c1
inactive: [7] | [8]
active: [1] 35.1 µM | [2] 73.6 µM | [3] 27 µM | [4] 35.7 µM | [5] 16.6 µM | [6] 18 µM | [9] 92.9 µM | [10] 22.3 µM

ClCC(Cl)CCl
active: [1] 17.7 µM
inactive: [2] | [3] | [4] | [5] | [6] | [7] | [8] | [9] | [10]

CCN1CCC2(CC1)COc1cc3c(cc12)N(C(=O)c1ccc(-c2ccc(-c4nnc(C)o4)cc2C)cc1)CC3
active: [1] 28.3 µM | [2] 21.9 µM | [4] 21.4 µM | [5] 46.8 µM | [6] 11.6 µM | [8] 11.9 µM | [9] 16 µM
inactive: [3] | [7] | [10]

O=[N+]([O-])c1ccc(O)c([N+](=O)[O-])c1
active: [1] 16 µM | [2] 19.5 µM | [3] 40.1 µM | [4] 21.8 µM | [5] 31.5 µM | [6] 89.7 µM | [7] 12.9 µM | [8] 12.5 µM | [9] 10.6 µM | [10] 27.8 µM

ClC1(Cl)C2(Cl)C3(Cl)C4(Cl)C(Cl)(Cl)C5(Cl)C3(Cl)C1(Cl)C5(Cl)C24Cl (stereo not drawn)
inactive: [3] | [4] | [6] | [7] | [8] | [9] | [10]
active: [1] 0.73 µM | [2] 3.41 µM | [5] 20 µM

CCC(C)(C)c1ccc(O)c(C(C)(C)CC)c1
inactive: [1] | [2] | [3] | [4] | [5] | [6] | [7] | [8] | [9] | [10]
